GALK inh = galactokinase (human) inhibition | AID 1868 | P51570 | hit rate 0.007% among 270,000 | Potency, µM (titrated, usually from 57.5 µM), without a hit: at the top dose activity change, negative = inhibition, actives largely listed as inhibitors | Purified GALK, Kinase-Glo residual ATP luminescence; also: potency is read from the fitted curve at half-maximal effect; % is scaled to controls: 0 for no effect and ±100 for the full control effect
Target sequence (P51570 whole entry, looked up): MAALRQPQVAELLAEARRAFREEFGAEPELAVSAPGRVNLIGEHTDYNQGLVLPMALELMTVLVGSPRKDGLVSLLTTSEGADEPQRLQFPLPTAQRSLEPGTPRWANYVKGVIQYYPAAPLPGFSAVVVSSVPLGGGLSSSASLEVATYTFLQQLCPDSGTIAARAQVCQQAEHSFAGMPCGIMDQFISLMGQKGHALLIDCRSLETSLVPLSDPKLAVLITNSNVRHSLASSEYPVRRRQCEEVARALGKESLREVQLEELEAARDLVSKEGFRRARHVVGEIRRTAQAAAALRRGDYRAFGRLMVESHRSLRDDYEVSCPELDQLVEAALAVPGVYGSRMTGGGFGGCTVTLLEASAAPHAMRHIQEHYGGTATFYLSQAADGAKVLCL
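Compounds were pin-transferred into ATP buffer (35 uM final), then GALK plus galactose (5 nM, 100 uM final) was added. After 1 h at room temperature, Kinase-Glo Plus was added and luminescence read after 10 min.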
PI4K2A block = PI4K2A (human) kinase inhibition | AID 1346378 | purified PI4K2A, ADP-Glo luminescence, 1 h; stronger effect = lower value | activity change, negative = inhibition, % at 76.9 µM | hit rate 0.13% among 420,000; in the data active = activity change below about -50%; inconclusive = mostly about -30% to -49%;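 also: -100% = wells without enzyme as full effect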
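ADP-Glo luminescence measured ADP generated by PI4K2A enzyme (4 ug/mL before mixing) with 1.2 mM PI substrate (pre-mix) and 300 microM ATP (pre-mix). Tris pH7.5 buffer with MgCl2, Triton X-100; 1 h reaction at ambient temperature.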
rTrxR1 inhibitor = rat TrxR1 inhibition; O89049; recombinant rTrxR1, NADPH fluorescence consumption, selenite substrate; Potency, µM (doses to about 114 µM), without a hit: at the highest dose activity change, negative = inhibition, usual class: inhibitors; hit rate 1% among 390,000; AID 588453; also: potency is read from the fitted curve at half-maximal effect; % is scaled to controls: 0 for no effect and ±100 for the full control effect; nearly all actives have a fitted effect of over 65% in size
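Rat TrxR1 (90 nM in the dispensed reagent) was pre-reduced with 400 uM NADPH for 5 min at room temperature, then incubated with compound for 15 min. After 400 uM selenite was added, NADPH fluorescence (Ex 340/Em 450 nm) was followed for 8 min.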
TrxR1 substrate = rat thioredoxin reductase 1 substrate activity; AID 588456; purified TrxR1 substrate turnover, NADPH consumption readout; O89049; Potency, µM (doses to about 114 µM), for inactives: top-dose activity change, negative = substrate turnover; hit rate 0.01% among 390,000; also: potency is read from the fitted curve at half-maximal effect; % is scaled to controls: 0 for no effect and ±100 for the full control effect; nearly all actives have a fitted effect of over 50% in size
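Rat TrxR1, dispensed at 90 nM, was prereduced with 400 uM NADPH (final) for 5 min at ~22 deg C, then incubated with compound 15 min before 400 uM selenite. A first-read NADPH fluorescence drop versus no-compound background flagged substrates.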
PKM2 activator = PKM2 (human) enzyme activation; P14618; purified PKM2, Kinase-Glo ATP luminescence, activation; response scale: 0% is enzyme alone, no compound; Potency, µM (highest dose often 57.5 µM), inactives show at the top dose activation, actives largely listed as activators; hit rate 0.34% among 260,000; AID 1631; also: potency is read from the fitted curve at half-maximal effect; % is scaled to controls: 0 for no effect and ±100 for the full control effect; nearly all actives have a fitted effect of over 55% in size
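Purified hPK-M2 (>95%) run at intermediate activity with 0.1 mM ADP and 0.5 mM PEP in 50 mM imidazole pH 7.2, KCl, MgCl2; 1 h room temperature. ATP formed read by Kinase-Glo luminescence; normalized to uninhibited and no-enzyme controls.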
HeLa viability = reduces HeLa cell viability in PKM2 activator counter-screen | activity change, negative = cytotoxicity, % at 57.5 µM | AID 1898 | HeLa viability, CellTiter-Glo ATP luminescence, 24 h | shares compounds with PKM2 activator | 230 tested, under 10 active; also: % of control where 0% means no effect
An asterisk follows results filed as active; [ ] = remark or other dose. Compounds with a hit are over-represented: about 1.2% of the library has one in this group of screens. Unless noted, calls follow the shape of the dose curve; as a rule, active = well fitted curve in the direction sought with a large enough effect; inconclusive = small, poorly fitted or top-dose-only effect, or another doubt; inactive = no such curve, though single readings can be large; an effect the other way counts as inactive or inconclusive.

What do the screens show for `NC(=O)c1sc2nc3c(c(-c4ccco4)c2c1N)CCC3`?
GALK inh: -0.3%; PI4K2A block: -0.1; rTrxR1 inhibitor: -18.7%; TrxR1 substrate: 1.3%; PKM2 activator: -3.8%

Results for COc1cccc(Cn2cc(COC(=O)N3CCCC3)nn2)c1 ?
PI4K2A block: -5.3

How did O=C(CCCn1c(=S)[nH]c2cc3c(cc2c1=O)OCO3)NC1CC1 do in these assays?
GALK inh: -3.0%; PI4K2A block: 0.0; rTrxR1 inhibitor: -17.3%; TrxR1 substrate: -9.5%; PKM2 activator: 2.82µM*; HeLa viability: -4.7

How did CN(c1ccccc1)S(=O)(=O)c1cccc(C(=O)NCCc2ccc(O)c(O)c2)c1 do in these assays?
GALK inh: -1.0%; PI4K2A block: -1.4; rTrxR1 inhibitor: inconclusive; TrxR1 substrate: 13.0%[57.1 µM]; PKM2 activator: 1.41µM*; HeLa viability: -21.7

Results for NC(=O)CC(NC(=O)Cc1ccc(Cl)cc1)c1ccc(NCCc2ccccc2F)c([N+](=O)[O-])c1 (stereo unspecified) ?
GALK inh: 5.2%; PI4K2A block: -1.4; rTrxR1 inhibitor: 15.8%[57.1 µM]; TrxR1 substrate: 7.0%[57.1 µM]; PKM2 activator: 3.98µM*; HeLa viability: -8.5

How did O=C1/C(=C/c2ccc(O)cc2)COc2ccccc21 do in these assays?
GALK inh: 2.5%; PI4K2A block: inconclusive; rTrxR1 inhibitor: -33.0%; TrxR1 substrate: -3.6%; PKM2 activator: -18.9%

How did O=C1c2cccnc2-c2ncccc21 do in these assays?
GALK inh: 6.1%; PI4K2A block: 2.9; rTrxR1 inhibitor: 3.9%[57.1 µM]; TrxR1 substrate: 13.1%[57.1 µM]; PKM2 activator: -1.9%

What do the screens show for `Cc1ccc(S(=O)(=O)N2CCN(c3ccc([N+](=O)[O-])c(Sc4nncn4C)c3)CC2)cc1`?
GALK inh: -0.7%; PI4K2A block: -2.8; rTrxR1 inhibitor: -13.4%; TrxR1 substrate: -15.1%; PKM2 activator: 0.199µM*; HeLa viability: 0.6

How did C[C@@H]1CN(S(=O)(=O)c2c(F)cccc2F)CCN1S(=O)(=O)c1ccc2c(c1)OCCO2 do in these assays?
PI4K2A block: 0.0; rTrxR1 inhibitor: 17.4%[57.1 µM]; TrxR1 substrate: 5.0%[57.1 µM]; HeLa viability: inconclusive

Results for COCCNC(=O)C1CCC(CNS(=O)(=O)c2ccc3c(c2)CC(C)N3C(C)=O)CC1 (stereo unspecified) ?
PI4K2A block: 0.6; rTrxR1 inhibitor: -1.0%; TrxR1 substrate: -4.6%

Results for O=S(=O)(c1c(F)cccc1F)N1CCN(S(=O)(=O)c2c(F)cccc2F)CC1 ?
HeLa viability: -17.5

Results for CCNc1nc(NCC)nc(Oc2ccc(N)cc2)n1 ?
GALK inh: -0.1%; PI4K2A block: -3.5; rTrxR1 inhibitor: 5.8%; TrxR1 substrate: 5.5%; PKM2 activator: 2.51µM*; HeLa viability: -2.4

How did Cc1ccccc1Cn1cc(CN2[C@H](CC(C)C)COc3cc(Br)ccc3S2(=O)=O)nn1 do in these assays?
PI4K2A block: -0.7

What do the screens show for `COCCNS(=O)(=O)c1ccc2c(c1)oc(=O)c1cc(S(=O)(=O)NCCOC)ccc12`?
GALK inh: 1.8%; PKM2 activator: inconclusive

Results for CCOC(=O)c1c(-c2ccccc2)csc1NC(=O)CSc1nnnn1C ?
GALK inh: 2.3%; PI4K2A block: -1.2; rTrxR1 inhibitor: 22.7%; TrxR1 substrate: 0.2%; PKM2 activator: 3.55µM*; HeLa viability: inconclusive

Results for COCCc1ccc(OCC2CO2)cc1 (stereo unspecified) ?
PI4K2A block: 2.5

Results for CC(=O)c1ccc(NC(=O)CC2Oc3ccc(C)cc3NC2=O)cc1 (stereo unspecified) ?
PI4K2A block: 2.2; rTrxR1 inhibitor: 13.6%; TrxR1 substrate: -1.7%

What do the screens show for `CC(=O)OCCNc1cc(SC(C)C)c2nonc2c1[N+](=O)[O-]`?
GALK inh: 5.6%; PI4K2A block: -0.3; rTrxR1 inhibitor: 3.8%[57.1 µM]; TrxR1 substrate: -16.3%[57.1 µM]; PKM2 activator: -6.8%

How did COc1cc(NC(=O)CSc2nnc3c(n2)[nH]c2ccc(OC)cc23)cc(OC)c1 do in these assays?
rTrxR1 inhibitor: -1.7%; TrxR1 substrate: -6.7%

How did O=C(NC1CCCCN(Cc2ccc(Cl)cc2)C1=O)c1ccc(F)c(F)c1 (stereo unspecified) do in these assays?
PI4K2A block: 0.2

How did CCCN(C(=O)c1cc2c(Cl)nc3ccccc3c2s1)c1cccc(C)c1 do in these assays?
PI4K2A block: -1.1; rTrxR1 inhibitor: 18.3%; TrxR1 substrate: -7.5%

Results for Cc1cc2c(s1)c1c(C)nn(Cc3ccccc3F)c(=O)c1n2C ?
HeLa viability: -2.9

How did O=S(=O)(NCCCCCNS(=O)(=O)c1ccccc1)c1ccccc1 do in these assays?
GALK inh: 0.4%; PI4K2A block: 7.7; rTrxR1 inhibitor: 11.3%[57.1 µM]; TrxR1 substrate: 4.0%[57.1 µM]; PKM2 activator: 1.41µM*; HeLa viability: -8.1

How did Cc1cc2c(s1)c1cnn(Cc3ccc(C)c(F)c3F)c(=O)c1n2C do in these assays?
HeLa viability: -9.5

How did COc1ccccc1CNC(=O)c1cnc2sc(N3CCCCC3)nn2c1=O do in these assays?
PI4K2A block: -5.4; rTrxR1 inhibitor: 13.7%[57.1 µM]; TrxR1 substrate: 38.8%[57.1 µM]

How did CC[C@H](CCCc1ccc(OC)cc1)CCC(=O)N1CCOCC1 do in these assays?
PI4K2A block: -0.2

What do the screens show for `CC(C)(C)c1ccc(CN2N=Nc3ccccc3S2(=O)=O)cc1`?
GALK inh: 2.7%; PI4K2A block: 5.0; rTrxR1 inhibitor: inconclusive; TrxR1 substrate: 3.2%; PKM2 activator: 3.16µM*; HeLa viability: inconclusive

What do the screens show for `COc1cc(C(C2C(=O)CC(C)(C)CC2=O)C2C(=O)CC(C)(C)CC2=O)cc(OC)c1OC`?
GALK inh: 0.6%; PI4K2A block: -6.3; rTrxR1 inhibitor: inconclusive; TrxR1 substrate: 9.7%[57.1 µM]

Results for Cc1cc2[nH]c3c(=O)n(Cc4ccccc4F)ncc3c2s1 ?
HeLa viability: -2.8

What do the screens show for `COc1ccc(Cl)cc1C(=O)NCc1nc(-c2cccc(C)c2)no1`?
PI4K2A block: -1.8; rTrxR1 inhibitor: 7.9%; TrxR1 substrate: -2.1%

How did Cc1ccc(NC(=O)CSC2=C(C#N)C(c3ccco3)C3=C(CCCC3=O)N2)cc1 (stereo unspecified) do in these assays?
GALK inh: 0.7%; PI4K2A block: 4.7; rTrxR1 inhibitor: -0.9%; TrxR1 substrate: -4.7%; PKM2 activator: 4.47µM*; HeLa viability: -3.4

Screening results from PubChem.
